PubChem BioAssay (EPA / NIEHS)
Values joined by “and” are separate entries in the source; they are usually repeats but may differ in a detail not shown here. Equal values may be shown once. Records with an inconclusive call do not appear. Active and inactive are the calls of the source. The calls were made as follows, unless noted: active = hit-call score of the fitted dose curve at least 0.9, where 1 is the maximum; inactive = score below 0.9.

Columns and labels:
[1] = target: Retinoic acid receptor RXR-alpha (Homo sapiens) (UniProt P19793); experiment: OT_NURR1_NURR1RXRa_1440: Odyssey Thera (OT) 24-hour HEK293T Protein Complementation Assay for Nurr1/retinoid X receptor (RXR) (AID 2283386; active = hit-call score of the fitted dose curve at least 0.9, where 1 is the maximum)
Retinoic acid receptor RXR-alpha (Homo sapiens), sequence (P19793 whole entry, looked up, the tested form may be a part): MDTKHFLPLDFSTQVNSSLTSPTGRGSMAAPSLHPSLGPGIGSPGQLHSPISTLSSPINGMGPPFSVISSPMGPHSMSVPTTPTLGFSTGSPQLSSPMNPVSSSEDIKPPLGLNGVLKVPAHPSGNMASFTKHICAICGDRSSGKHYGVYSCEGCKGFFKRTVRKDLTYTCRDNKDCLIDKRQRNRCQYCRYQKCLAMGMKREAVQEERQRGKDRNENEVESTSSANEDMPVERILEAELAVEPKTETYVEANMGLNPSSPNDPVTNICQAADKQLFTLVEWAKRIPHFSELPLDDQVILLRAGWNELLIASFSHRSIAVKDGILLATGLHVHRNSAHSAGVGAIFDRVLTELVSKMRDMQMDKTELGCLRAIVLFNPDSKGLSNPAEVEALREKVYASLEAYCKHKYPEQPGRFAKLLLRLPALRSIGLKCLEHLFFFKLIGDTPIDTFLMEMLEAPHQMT
How it was run: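 Steps: fragment-tagged Nurr1 and RXRα expressed in HEK293T; compounds added; after 24 h, complemented reporter quantified by fluorescence intensity; signal increase over DMSO fitted as the single endpoint.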

[2] = target: Peroxisome proliferator-activated receptor gamma (Homo sapiens) (UniProt P37231); experiment: OT_PPARg_PPARgSRC1_0480: Odyssey Thera (OT) 8-hour Protein-Complementation Assay for Peroxisome Proliferator-activated Receptor Gamma / SRC-1 Co-activator (AID 2283387; active = hit-call score of the fitted dose curve at least 0.9, where 1 is the maximum;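 also: nuclear to cytoplasmic split Venus YFP fluorescence ratio reporting PPARg SRC-1 interaction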)
Peroxisome proliferator-activated receptor gamma (Homo sapiens), sequence (P37231 whole entry, looked up, the tested form may be a part): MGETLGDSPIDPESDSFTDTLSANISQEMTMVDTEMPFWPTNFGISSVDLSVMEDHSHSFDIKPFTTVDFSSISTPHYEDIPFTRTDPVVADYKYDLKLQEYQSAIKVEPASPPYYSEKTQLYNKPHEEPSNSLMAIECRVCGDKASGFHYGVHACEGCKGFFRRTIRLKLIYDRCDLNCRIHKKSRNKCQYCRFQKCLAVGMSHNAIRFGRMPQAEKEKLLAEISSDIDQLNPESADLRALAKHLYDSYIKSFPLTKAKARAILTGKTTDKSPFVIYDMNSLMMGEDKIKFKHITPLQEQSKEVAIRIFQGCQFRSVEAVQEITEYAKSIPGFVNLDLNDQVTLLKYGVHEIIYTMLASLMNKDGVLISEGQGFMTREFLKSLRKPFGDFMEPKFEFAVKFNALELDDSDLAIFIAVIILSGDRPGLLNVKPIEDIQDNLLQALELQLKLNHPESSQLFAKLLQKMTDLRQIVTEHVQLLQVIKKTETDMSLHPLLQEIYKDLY
How it was run: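 Split-YFP (IFP1/IFP2) PPARg/SRC-1 reporter, HEK293T, 37 °C, 5% CO2; 8 h compound; formaldehyde fix + Draq5; high-content imaging, N/C ratio, ≥350 cells/image, positive direction vs DMSO.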

[3] = target: Peroxisome proliferator-activated receptor gamma (Homo sapiens) (UniProt P37231); experiment: OT_PPARg_PPARgSRC1_1440: Odyssey Thera (OT) 24-hour Protein-Complementation Assay for Peroxisome Proliferator-activated Receptor Gamma/ SRC-1 Co-activator (AID 2283388; active = hit-call score of the fitted dose curve at least 0.9, where 1 is the maximum;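 also: nuclear to cytoplasmic ratio of reconstituted Venus YFP fluorescence in fixed imaged cells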)
How it was run: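 Protein-fragment complementation between PPARg and coactivator SRC-1 was measured by fluorescence imaging in transiently transfected HEK293T cells after 24 h treatment. Signal was quantified as N/C ratio in the 488 nm channel, with DMSO as negative control.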

[4] = read-out: Tumor necrosis factor receptor superfamily member 6 (Homo sapiens) (UniProt P25445); experiment: LTEA_HepaRG_FAS: Life Technologies and Expression Analysis (LTEA) Assay for Fas cell surface death receptor (FAS) using HepaRG (AID 2283447); settings: mRNA level, 48 h; actives raise or lower the signal
How it was run: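 Differentiated human HepaRG cells, pre-cultured 48 h, were exposed in duplicate for 48 h to 8-point half-log concentrations (top 100 uM, 0.5% DMSO) in serum-free induction medium; FAS mRNA measured by qRT-PCR, normalized to ACTB/GAPDH/POLR2A, bidirectional fit versus DMSO.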

[5] = read-out: Fatty acid synthase (Homo sapiens) (UniProt P49327); experiment: LTEA_HepaRG_FASN: Life Technologies and Expression Analysis (LTEA) Assay for Fatty Acid Synthase (FASN) using HepaRG (AID 2283448); settings: mRNA level, 48 h; actives raise or lower the signal
How it was run: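 Cells were plated, cultured 48 h, switched to serum-free induction medium, then dosed in duplicate (max 100 uM, half-log dilutions, 0.5% DMSO) for 48 h. RNA was then isolated and FASN quantified by qRT-PCR.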

[6] = read-out: Cyclin D2 (CCND2), CCND2 (gene 894); experiment: LTEA_HepaRG_CCND2: Life Technologies and Expression Analysis (LTEA) Assay for Cyclin D2 (CCND2) using HepaRG (AID 2283449); settings: mRNA level, 48 h; actives raise or lower the signal;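 also: CCND2 transcript measured by TaqMan qRT-PCR and normalised to three housekeeping genes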
How it was run: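 In this HepaRG study, an eight-point concentration series (max 100 uM, 0.5% DMSO) is applied for 48 h. CCND2 mRNA change is derived by qRT-PCR normalised to ACTB, GAPDH and POLR2A.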

[7] = read-out: Cyclin Dependent Kinase Inhibitor 1A (CDKN1A), CDKN1A (gene 1026); experiment: LTEA_HepaRG_CDKN1A: Life Technologies and Expression Analysis (LTEA) Assay for Cyclin Dependent Kinase Inhibitor 1A (CDKN1A) using HepaRG (AID 2283450); settings: mRNA level, 48 h; actives raise or lower the signal
How it was run: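 Read-out is CDKN1A mRNA by TaqMan qRT-PCR, normalized to three housekeeping genes and fitted in both directions against the DMSO baseline. Human HepaRG cells were treated 48 h with test chemicals up to 100 uM in half-log steps, 0.5% DMSO.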

[8] = read-out: Cyclin D1 (CCND1), CCND1 (gene 595); experiment: LTEA_HepaRG_CCND1: Life Technologies and Expression Analysis (LTEA) Assay for Cyclin D1 (CCND1) using HepaRG (AID 2283451); settings: mRNA level, 48 h; actives raise or lower the signal;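 as to AC50: TaqMan qRT-PCR transcript level normalised to ACTB GAPDH and POLR2A housekeeping genes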
How it was run: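 HepaRG plated 48 h, medium switched to serum-free induction medium, chemicals added in duplicate (top 100 uM, half-log steps, 0.5% DMSO) for 48 h, cells lysed, RNA measured by TaqMan qRT-PCR.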

[9] = read-out: catalase (CAT), CAT (gene 847); experiment: LTEA_HepaRG_CAT: Life Technologies and Expression Analysis (LTEA) Assay for catalase (CAT) using HepaRG (AID 2283452); settings: mRNA level, 48 h; actives raise or lower the signal;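 as to AC50: TaqMan qRT-PCR signal normalized to ACTB GAPDH and POLR2A housekeeping genes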
How it was run: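 Differentiated HepaRG cells in serum-free induction medium were dosed 48 h in duplicate, eight half-log concentrations from 100 uM in 0.5% DMSO. Transcript measured by TaqMan qRT-PCR, normalised to ACTB/GAPDH/POLR2A, fitted bidirectionally against DMSO.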

[10] = read-out: flavin-containing dimethylaniline monooxygenases 3 (FMO3), FMO3 (gene 2328); experiment: LTEA_HepaRG_FMO3: Life Technologies and Expression Analysis (LTEA) Assay for flavin-containing dimethylaniline monooxygenases 3 (FMO3) using HepaRG (AID 2283453); settings: mRNA level, 48 h; actives raise or lower the signal;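 as to AC50: FMO3 transcript by TaqMan qRT-PCR normalized to ACTB GAPDH and POLR2A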
How it was run: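 FMO3 transcript quantified by TaqMan qRT-PCR against three housekeeping genes after 48 h chemical exposure of HepaRG cells. Eight-point half-log series, top 100 uM, 0.5% DMSO vehicle; phenobarbital 1mM induction control; up- or down-regulation fitted.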

Measured: AC50

Fatty acid synthase (Homo sapiens), sequence (P49327 whole entry, looked up): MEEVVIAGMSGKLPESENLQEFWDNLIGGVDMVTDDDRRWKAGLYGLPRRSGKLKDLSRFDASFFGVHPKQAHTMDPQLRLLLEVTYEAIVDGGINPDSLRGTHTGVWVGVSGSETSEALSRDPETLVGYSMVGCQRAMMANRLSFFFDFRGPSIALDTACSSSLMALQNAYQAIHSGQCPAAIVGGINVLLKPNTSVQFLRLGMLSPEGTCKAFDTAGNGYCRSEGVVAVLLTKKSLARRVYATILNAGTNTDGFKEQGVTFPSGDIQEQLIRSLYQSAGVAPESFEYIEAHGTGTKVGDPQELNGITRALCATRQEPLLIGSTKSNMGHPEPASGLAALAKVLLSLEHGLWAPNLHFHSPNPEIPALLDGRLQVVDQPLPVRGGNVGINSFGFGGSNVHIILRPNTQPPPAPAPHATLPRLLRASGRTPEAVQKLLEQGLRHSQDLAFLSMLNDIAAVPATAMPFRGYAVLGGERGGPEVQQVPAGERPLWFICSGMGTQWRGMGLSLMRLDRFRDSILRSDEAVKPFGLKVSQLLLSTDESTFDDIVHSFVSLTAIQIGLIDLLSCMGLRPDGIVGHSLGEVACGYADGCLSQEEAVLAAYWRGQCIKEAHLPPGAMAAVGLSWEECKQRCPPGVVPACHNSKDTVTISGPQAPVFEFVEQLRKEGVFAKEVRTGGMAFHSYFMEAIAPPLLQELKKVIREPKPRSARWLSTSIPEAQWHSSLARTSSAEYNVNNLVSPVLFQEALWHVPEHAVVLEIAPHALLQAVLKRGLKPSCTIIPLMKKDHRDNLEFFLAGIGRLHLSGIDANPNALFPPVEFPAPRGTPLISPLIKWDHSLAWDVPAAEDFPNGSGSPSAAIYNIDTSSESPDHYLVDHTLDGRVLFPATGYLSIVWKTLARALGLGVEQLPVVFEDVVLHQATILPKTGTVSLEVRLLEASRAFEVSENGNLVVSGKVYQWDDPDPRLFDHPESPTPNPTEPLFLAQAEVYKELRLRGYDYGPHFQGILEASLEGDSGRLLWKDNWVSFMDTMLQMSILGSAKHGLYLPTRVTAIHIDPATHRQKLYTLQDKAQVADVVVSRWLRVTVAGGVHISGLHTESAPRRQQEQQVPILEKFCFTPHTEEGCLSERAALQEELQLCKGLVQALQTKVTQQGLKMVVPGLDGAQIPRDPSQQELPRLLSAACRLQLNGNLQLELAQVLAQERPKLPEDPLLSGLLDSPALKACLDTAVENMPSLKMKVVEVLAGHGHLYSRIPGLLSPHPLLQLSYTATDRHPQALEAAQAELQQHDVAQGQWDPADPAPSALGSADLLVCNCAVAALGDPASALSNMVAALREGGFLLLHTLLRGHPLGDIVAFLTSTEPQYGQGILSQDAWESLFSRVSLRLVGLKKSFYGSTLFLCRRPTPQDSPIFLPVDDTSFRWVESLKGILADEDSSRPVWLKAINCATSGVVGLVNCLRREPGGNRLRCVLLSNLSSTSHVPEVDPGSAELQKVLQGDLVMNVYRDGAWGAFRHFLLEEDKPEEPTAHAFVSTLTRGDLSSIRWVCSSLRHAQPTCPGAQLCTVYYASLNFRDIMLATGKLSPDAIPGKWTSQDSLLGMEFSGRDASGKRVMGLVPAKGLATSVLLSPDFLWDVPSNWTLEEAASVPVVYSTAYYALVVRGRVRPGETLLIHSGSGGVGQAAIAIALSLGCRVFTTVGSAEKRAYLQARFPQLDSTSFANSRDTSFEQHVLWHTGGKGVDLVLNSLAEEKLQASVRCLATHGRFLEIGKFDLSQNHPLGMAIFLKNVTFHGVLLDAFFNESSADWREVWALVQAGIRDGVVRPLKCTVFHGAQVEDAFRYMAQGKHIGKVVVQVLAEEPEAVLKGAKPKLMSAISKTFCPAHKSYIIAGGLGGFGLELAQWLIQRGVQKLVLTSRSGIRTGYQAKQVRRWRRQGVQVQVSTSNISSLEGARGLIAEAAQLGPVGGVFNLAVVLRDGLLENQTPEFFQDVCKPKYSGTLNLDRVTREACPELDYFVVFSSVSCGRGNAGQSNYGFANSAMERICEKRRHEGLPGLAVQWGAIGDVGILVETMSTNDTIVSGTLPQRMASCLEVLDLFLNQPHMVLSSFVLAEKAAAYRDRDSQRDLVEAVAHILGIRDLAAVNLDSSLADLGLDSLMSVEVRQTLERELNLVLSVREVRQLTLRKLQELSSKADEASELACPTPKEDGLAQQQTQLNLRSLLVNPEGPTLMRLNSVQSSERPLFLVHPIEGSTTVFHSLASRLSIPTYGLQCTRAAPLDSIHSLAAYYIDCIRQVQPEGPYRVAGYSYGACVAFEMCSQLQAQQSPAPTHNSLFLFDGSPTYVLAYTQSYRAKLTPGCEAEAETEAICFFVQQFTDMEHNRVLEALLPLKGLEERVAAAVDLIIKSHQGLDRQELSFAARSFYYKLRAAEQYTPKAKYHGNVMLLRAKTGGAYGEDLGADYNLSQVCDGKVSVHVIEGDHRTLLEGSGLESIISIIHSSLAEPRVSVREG

Cn1cc[nH]c1=S
inactive: all assays above

O=C1CN(N=Cc2ccc([N+](=O)[O-])o2)C(=O)N1
active: [7] 81.5 µM | [10] 73 µM
not listed: [1]
inactive: all other assays above

NC(=O)N1c2ccccc2C=Cc2ccccc21
not listed: [6]
inactive: all other assays above

CCCCCCCCCCCCCCCCOS(=O)(=O)O
inactive: all assays above

c1ccc(C(O[C@@H]2CCCN(CCc3ccc4c(c3)OCO4)C2)c2ccccc2)cc1
active: [1] 77.7 µM and 81.9 µM | [4] 50 µM | [5] 79.9 µM | [7] 77.7 µM | [8] 50 µM | [9] 69.7 µM | [10] 70 µM
inactive: [2] | [3] | [6]

O=C(O)[C@H](O)[C@@H](O)C(=O)O
inactive: all assays above

CCCCCOC(C)=O
inactive: all assays above

CC(=O)c1ccccc1
inactive: all assays above

Cc1nc(-c2ccccn2)ncc1C(=O)Nn1cc(C)c2cc(F)ccc21
active: [6] 1.49 µM | [9] 50 µM | [10] 85.2 µM
inactive: all other assays above

O=S1(=O)CCCO1
inactive: all assays above
